Source: PubChem BioAssay (Tox21)
Inconclusive results are not listed. Activity calls are given as the source filed them. Calls follow the shape of the dose curve; as a rule, active = well fitted curve in the direction sought with a large enough effect in the repeat runs; inconclusive = weak or mixed curves; inactive = no such curve, though single readings can be large; an effect the other way counts as inactive or inconclusive.

The compounds below were run against Cytochrome P450 1A2 (Homo sapiens) (UniProt P05177) (assay: Cytochrome P450 Family 1 Subfamily A Member 2 (CYP1A2) small molecule antagonists: luciferase reporter qHTS assay (AID 1671199)). Details: P450-Glo CYP1A2 enzyme, luciferin luminescence, 1 h; series mostly up to 53 µM; activity change, negative = inhibition: at the top concentration.
Sequence of Cytochrome P450 1A2 (Homo sapiens) (P05177 whole entry, looked up): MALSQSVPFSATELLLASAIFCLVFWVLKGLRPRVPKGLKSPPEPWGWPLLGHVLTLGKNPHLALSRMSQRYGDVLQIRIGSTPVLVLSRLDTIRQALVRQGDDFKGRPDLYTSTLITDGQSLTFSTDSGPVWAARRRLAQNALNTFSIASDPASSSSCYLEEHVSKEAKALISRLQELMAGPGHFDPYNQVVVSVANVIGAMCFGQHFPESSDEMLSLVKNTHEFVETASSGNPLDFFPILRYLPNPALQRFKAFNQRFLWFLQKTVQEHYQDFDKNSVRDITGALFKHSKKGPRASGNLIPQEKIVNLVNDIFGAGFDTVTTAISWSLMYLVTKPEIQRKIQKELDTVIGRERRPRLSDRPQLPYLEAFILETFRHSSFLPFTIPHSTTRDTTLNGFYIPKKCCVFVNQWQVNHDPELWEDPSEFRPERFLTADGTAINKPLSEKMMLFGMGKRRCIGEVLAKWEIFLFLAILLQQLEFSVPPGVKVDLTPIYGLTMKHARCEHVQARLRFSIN
Outline: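 Quantitative high-throughput format using the P450-Glo CYP1A2 system. Reaction initiated by NADPH regeneration solution, 1 h at room temperature, then stopped with detection reagent; luminescence measured 20 min later.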
% is scaled to controls: 0 for no effect and ±100 for the full control effect; potency is read from the fitted curve at half-maximal effect.
Also: nearly all actives have a fitted effect of over 50% in size.

SMILES | Potency | activity change, negative = inhibition
COc1ccc(C)cc1[N+](=O)[O-] | 10.2 µM (active) | 
CC(C)Nc1ccc(NC(C)C)c2c1C(=O)c1ccccc1C2=O | 2.34 µM (active) | 
CN(C)C(=O)NC1(c2ccccc2)CCN(CC[C@@]2(c3ccc(F)c(F)c3)CN(C(=O)c3ccccc3)CCO2)CC1 |  | -6.76% [at 115 µM] (inactive)
CCc1c(C(=O)NN2CCCCC2)nn(-c2ccc(Cl)cc2Cl)c1-c1ccc(Br)cc1 |  | -4.38% [at 115 µM] (inactive)
O=C(O)C1(C(=O)Nc2ccc(Cl)cc2Cl)CC1 | 39.9 µM (active) | 
Cc1oc(-c2ccccc2)nc1CCOc1cccc2c1ccn2CCC(=O)O |  | -19.4% [at 115 µM] (inactive)
COc1cc(C(=O)OCCCN2CCCN(CCCOC(=O)c3cc(OC)c(OC)c(OC)c3)CC2)cc(OC)c1OC |  | -7.84% (inactive)
COc1ccc(-c2nc3ccc(C4=NNC(=O)CC4C)cc3[nH]2)cc1 (stereo not drawn) | 3.63 µM (active) | 
C=C(C)C(=O)OCC |  | -24.8% [at 115 µM] (inactive)
Cc1cc(C(=O)O)ccc1[N+](=O)[O-] | 40 µM (active) | 
C[C@H]1C[C@H]2[C@@H]3CCC4=CC(=O)C=C[C@]4(C)[C@@]3(Cl)[C@@H](O)C[C@]2(C)[C@@]1(O)C(=O)CO |  | 0.936% (inactive)
Nc1ccc([N+](=O)[O-])c(C(F)(F)F)c1 | 11 µM (active) | 
C=C(C)C(=O)OCCO |  | -9.79% [at 115 µM] (inactive)

The compounds below were run against Voltage-gated inwardly rectifying potassium channel KCNH2 (Homo sapiens) (UniProt Q12809) (assay: Human Ether-a-go-go-Related Gene (hERG) channel small molecule antagonists: fluorescence cell-based qHTS assay (AID 1671200;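 as to activity change, negative = inhibition: hERG-expressing U2OS cells given a thallium stimulus after FluxOR II dye loading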)). Details: hERG-U2OS cells, FluxOR thallium flux fluorescence; series mostly up to 76.8 µM; activity change, negative = inhibition: at the top concentration.
Sequence of Voltage-gated inwardly rectifying potassium channel KCNH2 (Homo sapiens) (Q12809 whole entry, looked up): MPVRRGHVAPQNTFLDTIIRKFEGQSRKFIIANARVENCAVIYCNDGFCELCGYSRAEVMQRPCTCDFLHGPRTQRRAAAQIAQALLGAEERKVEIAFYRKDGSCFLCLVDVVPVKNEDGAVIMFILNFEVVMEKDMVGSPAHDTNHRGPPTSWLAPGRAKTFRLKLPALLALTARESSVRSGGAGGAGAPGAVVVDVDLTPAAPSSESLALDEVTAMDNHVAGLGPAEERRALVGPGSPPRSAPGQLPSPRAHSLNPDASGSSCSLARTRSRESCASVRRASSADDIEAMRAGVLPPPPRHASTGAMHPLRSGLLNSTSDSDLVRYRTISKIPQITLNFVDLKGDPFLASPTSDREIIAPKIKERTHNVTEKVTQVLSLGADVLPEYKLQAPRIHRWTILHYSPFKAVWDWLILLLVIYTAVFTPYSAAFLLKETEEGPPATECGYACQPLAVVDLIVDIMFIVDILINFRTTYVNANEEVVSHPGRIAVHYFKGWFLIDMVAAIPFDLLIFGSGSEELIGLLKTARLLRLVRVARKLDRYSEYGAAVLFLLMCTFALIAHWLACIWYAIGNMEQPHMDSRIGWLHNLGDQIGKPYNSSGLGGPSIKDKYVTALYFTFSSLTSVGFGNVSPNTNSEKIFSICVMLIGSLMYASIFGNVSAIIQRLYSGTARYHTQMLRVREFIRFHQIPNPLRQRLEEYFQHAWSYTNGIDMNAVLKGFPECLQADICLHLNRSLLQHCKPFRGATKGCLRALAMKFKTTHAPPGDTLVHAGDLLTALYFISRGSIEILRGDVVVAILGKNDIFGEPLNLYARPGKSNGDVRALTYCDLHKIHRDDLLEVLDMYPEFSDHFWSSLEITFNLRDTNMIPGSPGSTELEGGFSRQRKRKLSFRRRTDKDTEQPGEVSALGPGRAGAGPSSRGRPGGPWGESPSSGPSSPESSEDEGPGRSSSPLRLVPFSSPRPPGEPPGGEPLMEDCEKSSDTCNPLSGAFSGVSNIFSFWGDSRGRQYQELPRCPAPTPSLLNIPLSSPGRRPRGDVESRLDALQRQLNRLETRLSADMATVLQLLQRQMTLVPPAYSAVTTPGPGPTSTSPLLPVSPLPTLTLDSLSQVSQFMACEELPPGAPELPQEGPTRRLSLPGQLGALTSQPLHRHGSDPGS
Outline: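 In this thallium-flux screen, overnight-cultured U2OS cells bearing the channel are dye-loaded in darkness for an hour, rested 10 min at room temperature, and then monitored kinetically at 480/540 nm for two minutes post-stimulus.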

SMILES | activity change, negative = inhibition | Potency
CCCCO | 5.23% (inactive) | 
CN(C)CCN(Cc1ccccc1)c1ccccn1 |  | 9.52 µM (active)
C[C@H](CCC(=O)O)[C@H]1CC[C@H]2[C@@H]3CC[C@@H]4C[C@H](O)CC[C@]4(C)[C@H]3C[C@H](O)[C@]12C | 0.954% (inactive) | 
COc1ccc(C)cc1[N+](=O)[O-] | -7.98% (inactive) | 
CCN(CC)CCOC(=O)C(Cc1cccc2ccccc12)CC1CCCO1 (stereo not drawn) |  | 9.52 µM (active)
O=C(O)c1nc(Cl)c(Cl)c(Cl)c1Cl | -4.7% (inactive) | 
C/C(=C(\CCOP(=O)(O)O)SC(=O)c1ccccc1)N(C=O)Cc1cnc(C)nc1N | 1.89% [at 6.97 µM] (inactive) | 
O=C(c1ccc(F)cc1)C1CCN(CCn2c(=S)[nH]c3ccccc3c2=O)CC1 |  | 0.601 µM (active)
CC(C)O.CC(C)O.CCOC(=O)/C=C(\C)O.CCOC(=O)/C=C(\C)O.[Ti] | -0.135% (inactive) | 
CC(C)Nc1ccc(NC(C)C)c2c1C(=O)c1ccccc1C2=O | -5.72% [at 35.3 µM] (inactive) | 
CN(C)CCN(Cc1ccc(Cl)cc1)c1ccccn1 |  | 2.39 µM (active)
C=CC(=O)OCCOc1ccccc1 | 15.1% (inactive) | 
C=CC(=O)OCCOCCOC(=O)C=C | 24.6% (inactive) | 
CN(C)CCCN1c2ccccc2Sc2ccccc21 |  | 9.52 µM (active)
CC(C)(O)c1ccc(CNC(=O)c2cccnc2Oc2ccc(F)cc2)cc1 | -4.41% (inactive) | 
CNCCCCOc1ccccc1Cc1ccccc1 |  | 3.38 µM (active)
C#C[C@]1(O)CC[C@H]2[C@@H]3CCc4cc(OC5CCCC5)ccc4[C@H]3CC[C@@]21C | -26.4% [at 35.3 µM] (inactive) | 
O=C(O)C1(C(=O)Nc2ccc(Cl)cc2Cl)CC1 | -12.8% (inactive) | 
CCCCCCCCCCCCCCCCCCOS(=O)(=O)O | 21.9% (inactive) | 

SMILES | activity change, negative = inhibition | Potency
CCCn1cnc2c1c(=O)n(CCCCC(C)=O)c(=O)n2C | 2.85% [at 35.3 µM] (inactive) | 
CC(=O)[O][Al] | 2.32% (inactive) | 
Cc1oc(-c2ccccc2)nc1CCOc1cccc2c1ccn2CCC(=O)O | 1.94% (inactive) | 
COc1cc(C(=O)OCCCN2CCCN(CCCOC(=O)c3cc(OC)c(OC)c(OC)c3)CC2)cc(OC)c1OC |  | 6.01 µM (active)
NCC(=O)O | 0.344% [at 15.8 µM] (inactive) | 
CCC(C)O (stereo not drawn) | -0.954% (inactive) | 
COc1ccc(-c2nc3ccc(C4=NNC(=O)CC4C)cc3[nH]2)cc1 (stereo not drawn) | 3% [at 35.3 µM] (inactive) | 
C=C(C)C(=O)OCC | 1.61% (inactive) | 
CCOc1ccc(O)cc1 | 1.13% (inactive) | 
CCCCCCCC/C=C\CCCCCCCC(=O)OCC | 1.25% (inactive) | 
Cc1cc(C(=O)O)ccc1[N+](=O)[O-] | -0.581% (inactive) | 
CO[C@@H]1[C@H](OC(=O)/C=C/C=C/C=C/C=C/C(=O)O)CC[C@]2(CO2)[C@H]1[C@@]1(C)O[C@@H]1CC=C(C)C | 6.46% (inactive) | 
O=S(c1cc(Cl)cc(Cl)c1O)c1cc(Cl)cc(Cl)c1O | -5.28% [at 35.3 µM] (inactive) | 
Nc1cc(C(=O)O)c(O)c(S(=O)(=O)O)c1 | 0.508% (inactive) | 
CC(=O)c1ccc2c(c1)N(CCCN1CCC(CCO)CC1)c1ccccc1S2 |  | 3.01 µM (active)
Nc1ccc([N+](=O)[O-])c(C(F)(F)F)c1 | -1.6% [at 35.3 µM] (inactive) | 
Cc1cc(N)c2cc(NC(=O)Nc3ccc4nc(C)cc(N)c4c3)ccc2n1 | -9.65% [at 35.3 µM] (inactive) | 
C=C(C)C(=O)OCCO | 4.15% (inactive) | 

Each compound was assayed against Cytochrome P450 3A4 (Homo sapiens) (UniProt P08684) (assay: Cytochrome P450 Family 3 Subfamily A Member 4 (CYP3A4) small molecule antagonists: luciferase reporter qHTS assay (AID 1671201)). Details: P450-Glo CYP3A4 enzyme, luciferin luminescence, 1 h; series mostly up to 115 µM; activity change, negative = inhibition: at the top concentration.
Sequence of Cytochrome P450 3A4 (Homo sapiens) (P08684 whole entry, looked up): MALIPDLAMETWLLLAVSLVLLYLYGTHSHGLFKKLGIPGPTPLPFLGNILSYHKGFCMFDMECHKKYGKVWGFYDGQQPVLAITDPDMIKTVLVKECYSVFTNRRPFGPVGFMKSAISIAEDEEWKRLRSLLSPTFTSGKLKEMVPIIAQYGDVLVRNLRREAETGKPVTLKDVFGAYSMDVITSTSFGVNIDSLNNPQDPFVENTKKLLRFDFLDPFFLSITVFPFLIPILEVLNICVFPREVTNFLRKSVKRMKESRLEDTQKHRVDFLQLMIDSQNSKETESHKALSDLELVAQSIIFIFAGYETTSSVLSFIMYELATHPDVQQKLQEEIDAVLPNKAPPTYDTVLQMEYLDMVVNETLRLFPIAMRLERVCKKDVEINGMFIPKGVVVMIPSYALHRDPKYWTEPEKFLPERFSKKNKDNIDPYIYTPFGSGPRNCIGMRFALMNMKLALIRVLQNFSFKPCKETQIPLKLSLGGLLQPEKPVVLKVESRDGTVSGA
Outline: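 CYP3A4 activity was followed with a P450-Glo proluciferin substrate. Test compounds in DMSO were preincubated 10 min; NADPH regeneration then ran 1 h, and light output was read 20 min after detection reagent.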

SMILES | activity change, negative = inhibition | Potency
CN(C)CCN(Cc1ccccc1)c1ccccn1 | -21.3% [at 52.9 µM] (inactive) | 
COc1ccc(C)cc1[N+](=O)[O-] |  | 36.1 µM (active)
CN(C)CCN(Cc1ccc(Cl)cc1)c1ccccn1 | 1.99% [at 52.9 µM] (inactive) | 
C=CC(=O)OCCOCCOC(=O)C=C | -17.2% (inactive) | 
CCc1c(C(=O)NN2CCCCC2)nn(-c2ccc(Cl)cc2Cl)c1-c1ccc(Br)cc1 | 34.6% (inactive) | 
O=C(O)C1(C(=O)Nc2ccc(Cl)cc2Cl)CC1 | 44.2% (inactive) | 
CCCCCCCCCCCCCCCCCCOS(=O)(=O)O | -21.7% (inactive) | 
CCCn1cnc2c1c(=O)n(CCCCC(C)=O)c(=O)n2C | 2.85% [at 52.9 µM] (inactive) | 
Cc1oc(-c2ccccc2)nc1CCOc1cccc2c1ccn2CCC(=O)O | 29.3% (inactive) | 
COc1ccc(-c2nc3ccc(C4=NNC(=O)CC4C)cc3[nH]2)cc1 (stereo not drawn) | -26.6% [at 52.9 µM] (inactive) | 
C=C(C)C(=O)OCC | 5.57% (inactive) | 
CCOc1ccc(O)cc1 | 0.686% (inactive) | 
Cc1cc(C(=O)O)ccc1[N+](=O)[O-] | 21.7% (inactive) | 
C[C@H]1C[C@H]2[C@@H]3CCC4=CC(=O)C=C[C@]4(C)[C@@]3(Cl)[C@@H](O)C[C@]2(C)[C@@]1(O)C(=O)CO | -10.3% [at 52.9 µM] (inactive) | 
O=S(c1cc(Cl)cc(Cl)c1O)c1cc(Cl)cc(Cl)c1O | 24.3% [at 52.9 µM] (inactive) | 
Nc1cc(C(=O)O)c(O)c(S(=O)(=O)O)c1 | 4.87% (inactive) | 
Nc1ccc([N+](=O)[O-])c(C(F)(F)F)c1 | -16.3% [at 52.9 µM] (inactive) | 
C=C(C)C(=O)OCCO | 4.83% (inactive) | 
